Measurements reported in PubChem BioAssay AID504333 (National Center for Advancing Translational Sciences (NCATS), 2011).
Out of some 360,000 compounds screened, about 16,000 (4.4%) were called active. Not shown: some 9% with an inconclusive outcome. This excerpt belongs to a sample that is enriched for actives. Values without a mark were called inactive. Calls follow the shape of the dose curve; as a rule, active = well fitted inhibition curve with a large enough effect; inconclusive = small, poorly fitted or top-dose-only effect; inactive = no such curve, though single readings can be large or run the other way.

What follows are molecules tested against Bromodomain adjacent to zinc finger domain protein 2B (Homo sapiens) (UniProt Q9UIF8) (assay: qHTS Assay for Inhibitors of BAZ2B). Conditions: AlphaScreen BAZ2B-H3K14Ac peptide displacement; series mostly up to 114 µM; activity change, negative = inhibition: at the top concentration.
Bromodomain adjacent to zinc finger domain protein 2B (Homo sapiens), sequence (Q9UIF8 whole entry, looked up, the tested form may be a part): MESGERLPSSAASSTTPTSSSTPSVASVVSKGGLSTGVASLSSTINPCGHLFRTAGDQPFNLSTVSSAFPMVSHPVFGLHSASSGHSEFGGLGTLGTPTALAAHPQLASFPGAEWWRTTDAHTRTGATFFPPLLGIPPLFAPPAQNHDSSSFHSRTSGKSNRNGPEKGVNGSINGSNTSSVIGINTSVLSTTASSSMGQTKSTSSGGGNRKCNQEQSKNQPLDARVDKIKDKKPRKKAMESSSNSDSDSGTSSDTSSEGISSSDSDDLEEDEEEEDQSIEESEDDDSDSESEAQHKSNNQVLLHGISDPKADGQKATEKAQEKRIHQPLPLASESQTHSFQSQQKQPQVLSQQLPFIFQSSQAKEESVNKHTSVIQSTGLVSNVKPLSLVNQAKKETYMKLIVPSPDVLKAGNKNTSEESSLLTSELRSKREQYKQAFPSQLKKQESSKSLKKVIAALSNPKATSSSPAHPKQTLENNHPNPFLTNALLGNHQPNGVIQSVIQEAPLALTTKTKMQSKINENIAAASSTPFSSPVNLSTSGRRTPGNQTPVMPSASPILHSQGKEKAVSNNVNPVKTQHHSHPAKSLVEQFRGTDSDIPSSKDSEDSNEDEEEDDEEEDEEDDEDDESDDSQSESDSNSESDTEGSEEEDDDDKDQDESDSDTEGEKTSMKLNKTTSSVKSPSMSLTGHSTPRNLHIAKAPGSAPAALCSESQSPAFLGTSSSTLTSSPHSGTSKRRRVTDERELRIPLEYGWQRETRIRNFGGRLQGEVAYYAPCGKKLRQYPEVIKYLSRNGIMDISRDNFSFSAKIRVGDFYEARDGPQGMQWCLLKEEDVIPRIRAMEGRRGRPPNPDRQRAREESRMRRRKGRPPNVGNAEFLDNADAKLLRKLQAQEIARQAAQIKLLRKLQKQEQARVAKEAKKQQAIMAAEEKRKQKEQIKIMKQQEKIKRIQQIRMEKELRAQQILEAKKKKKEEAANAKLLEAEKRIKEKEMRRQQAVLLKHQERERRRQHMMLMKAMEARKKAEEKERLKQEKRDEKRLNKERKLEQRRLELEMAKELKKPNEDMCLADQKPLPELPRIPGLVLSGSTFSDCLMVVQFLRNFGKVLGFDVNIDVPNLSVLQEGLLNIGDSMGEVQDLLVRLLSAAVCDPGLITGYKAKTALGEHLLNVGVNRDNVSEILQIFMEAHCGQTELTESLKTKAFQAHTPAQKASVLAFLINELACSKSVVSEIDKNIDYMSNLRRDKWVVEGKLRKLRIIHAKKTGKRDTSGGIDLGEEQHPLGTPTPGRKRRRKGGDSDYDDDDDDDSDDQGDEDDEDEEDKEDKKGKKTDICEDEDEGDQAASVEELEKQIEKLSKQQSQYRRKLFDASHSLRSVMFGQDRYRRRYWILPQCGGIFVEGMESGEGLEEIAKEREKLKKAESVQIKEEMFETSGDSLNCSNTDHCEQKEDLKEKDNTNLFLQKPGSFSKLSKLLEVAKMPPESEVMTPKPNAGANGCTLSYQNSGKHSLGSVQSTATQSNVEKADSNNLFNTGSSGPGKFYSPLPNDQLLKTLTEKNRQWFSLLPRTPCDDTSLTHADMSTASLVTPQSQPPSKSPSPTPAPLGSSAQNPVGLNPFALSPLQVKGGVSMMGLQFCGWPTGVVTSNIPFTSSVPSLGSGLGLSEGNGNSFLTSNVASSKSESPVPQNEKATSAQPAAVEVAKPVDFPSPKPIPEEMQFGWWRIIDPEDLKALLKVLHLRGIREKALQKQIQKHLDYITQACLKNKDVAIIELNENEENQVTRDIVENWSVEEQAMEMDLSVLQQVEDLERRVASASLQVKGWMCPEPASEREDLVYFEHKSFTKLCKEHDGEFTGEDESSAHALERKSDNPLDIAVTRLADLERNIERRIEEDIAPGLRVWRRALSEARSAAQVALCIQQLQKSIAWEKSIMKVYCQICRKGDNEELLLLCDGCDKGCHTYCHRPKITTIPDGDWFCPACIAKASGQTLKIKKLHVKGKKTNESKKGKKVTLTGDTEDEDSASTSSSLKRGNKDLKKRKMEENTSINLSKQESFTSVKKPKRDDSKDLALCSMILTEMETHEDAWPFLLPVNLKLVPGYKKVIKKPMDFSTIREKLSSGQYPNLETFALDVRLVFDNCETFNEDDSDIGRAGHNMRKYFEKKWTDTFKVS
How it was run: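 Protein-peptide AlphaScreen: BAZ2B 50 nM, b-H3K14Ac 50 nM, 1x PBS pH 7.4 + 0.01% Tween-20. Preincubation 30 min RT; cpd 30 min RT (top 110 uM); beads 20 min RT, light-protected.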
% is scaled to controls: 0 for no effect and ±100 for the full control effect; potency is read from the fitted curve at half-maximal effect.
Also: nearly all actives have a fitted effect of over 60% in size.

SMILES	activity change, negative = inhibition	Potency
COc1ccc(/C=C/c2noc(-c3ccccc3O)n2)cc1OC	4.53%	–
CCn1c(C)c(C)c2cc(C(=O)NCCc3cc(OC)ccc3OC)ccc21	–	31.6 µM (active)
CCOC(=O)c1c(C)[nH]c(C)c1S(=O)(=O)N1CCC(C(=O)Nc2ccc(C)c(Cl)c2)CC1	2.17%	–
Cc1cc(Nc2ccc(C(=O)N3CCCCC3)cc2)c2cccc(C)c2n1	0.772%	–
CCOc1ccc2oc(=O)cc(CN3CCN(C(=O)c4ccc(F)cc4)CC3)c2c1	-6.12%	–
CCN(C(=O)Cc1nc(N)n[nH]1)C1(C(=O)Nc2ccccc2)CCCCC1	–	20 µM (active)
Cc1cccc(N2CCN(C(=O)c3ccccc3NC(=O)C3CCCCC3C(=O)O)CC2)c1 (stereo not given)	-2.25%	–
CCCC(=O)Nc1ccc2oc(-c3ccc(O)c(Br)c3)nc2c1	2.4%	–
O=C(Nc1c(-c2ccc(F)cc2)nc2ccccn12)c1cccc(F)c1	1.7%	–
COc1ccc(NC(=O)c2ccc3nc(C(C)C)oc3c2)cc1OC	0.556%	–
CC(=O)c1c(C)[nH]c(=S)c(C#N)c1-c1ccc(F)cc1	–	79.4 µM (active)
CCOc1c(Br)cc(/C=C2\C(=O)N(CCC#N)N=C2C)cc1OC	-0.0526%	–
Cc1nnc(C)n1-c1ccc(C(=O)Nc2cccc(Br)c2)cc1	1.73%	–
COc1ccc(Cn2c(=O)n(-c3ccccc3C)c(=O)c3c4c(sc32)CN(C(C)=O)CC4)cc1	-6.59%	–
Cc1csc(Nc2ccc(Cl)cc2)[n+]1-c1ccc(Cl)cc1	–	12.6 µM (active)
O=c1c2ccccc2n(Cc2cccc(Cl)c2)c(=O)n1Cc1ccccc1	-8.19%	–
COc1ccc2cc(CNc3ccc(OC)c(OC)c3)c(=O)n(CC(=O)Nc3ccccc3F)c2c1	0.402%	–
Cc1ccc(C(=O)Nc2c(C(=O)NC(C)(C)C)oc3ccccc23)cc1	11% [at 57.1 µM]	–
CCC1CCCCN1Cc1c(O)ccc2c(=O)c(Oc3ccccc3Cl)c(C(F)(F)F)oc12 (stereo not given)	8.59% [at 57.1 µM]	–
CCOC(=O)c1ccc(NC2=CC(c3ccc(OCC)cc3)N(c3ccc(C(=O)OCC)cc3)C2=O)cc1 (stereo not given)	-14.4%	–
COc1ccc(OCCCC(=O)Oc2ccc(OC)cc2)cc1	-6.9%	–
Oc1ccc2ccccc2c1N=Nc1nccs1	–	2 µM (active)
CCOc1ccccc1NC(=O)Cn1nnc(C(=O)NCc2cccs2)c1N	-12.9%	–
O=C(O)c1c(CNCc2cccc(F)c2)c2ccccc2n1Cc1ccccc1	-0.857%	–
CCc1ccccc1N1C(=O)CN(S(=O)(=O)CC)CC1(C)C(=O)NC1CCCCC1 (stereo not given)	4.83%	–

SMILES	activity change, negative = inhibition	Potency
COc1ccc(NC(=O)[C@H](NC(=O)[C@@H]2Cc3ccccc3CN2)c2ccccc2)cc1	-11.2%	–
O=C1N/C(=C/c2cccs2)C(=O)N1Cc1ccc(F)cc1	-14.6%	–
CC1CCN(c2ccc([N+](=O)[O-])cc2C(N)=O)CC1	-19.3%	–
Cc1c(C)c(C)c(S(=O)(=O)NCCc2ccccn2)c(C)c1C	-3.43%	–
CCOc1ccc(S(=O)(=O)c2cn(Cc3ccccc3)c3ccc(OCC)cc3c2=O)cc1	-2.47%	–
COc1ccccc1N1CCN(Cc2cc(OC)c3c(c2)OCO3)CC1	-11%	–
Cc1ccc(NC(=O)CN2c3ccccc3S(=O)(=O)c3ccccc32)cc1F	-11.7%	–
O=C(O)c1n[nH]nc1-c1ccccc1	–	56.2 µM (active)
Cc1ccc(-c2nn3c(=O)cc(CN4CCN(C(=O)Nc5cccc(C(F)(F)F)c5)CC4)nc3s2)cc1	-22.9%	–
CCOCCCNCc1ccc(OCc2ccc(F)cc2)c(OC)c1	-9.74%	–
CN(CC#CCC(c1ccccc1)c1ccccc1)C(C)(C)C	-34.8%	–
COCCNC(=O)Nc1ccc2nc(-c3ccco3)c(-c3ccco3)nc2c1	–	5.62 µM (active)
O=C(CN1CCCCCC1)Nc1c(Cl)cc(Cl)cc1Cl	-1.52%	–
CCOC(=O)N1CCN(C(=O)CSc2nc(=O)n3cccc(C)c3n2)CC1	8.46%	–
O=[N+]([O-])c1ccc(N2CCN(CC(O)COc3ccccc3)CC2)cc1 (stereo not given)	-36.5%	–
O=C(c1cncc(Br)c1)N1CCN(c2ccc([N+](=O)[O-])cc2)CC1	3.58%	–
O=C(O)c1ccccc1NC(=O)c1ccccc1-c1ccccc1C(=O)O	1.8%	–
C=CCNc1scc(-c2ccccc2)[n+]1CC=C	–	10 µM (active)
COc1ccc(-c2cn3nc(N4CCCC(C(=O)NCCCOC(C)C)C4)sc3n2)cc1 (stereo not given)	-28%	–
O=C(NCc1cccnc1)C(=O)Nc1nc(-c2ccccc2)cs1	-7.21%	–
O=C(Cc1ccccc1)n1nc(-c2ccccc2)nc1NCc1ccco1	11.8%	–
COc1ccc2nc(SCc3ccccc3)nc(C)c2c1	199%	–
Cc1ccc(S(=O)(=O)C(C#N)c2nc3ccccc3nc2N2CCCC2)cc1C (stereo not given)	–	79.4 µM (active)
CN1OC(COC(=O)c2ccc(Cl)cc2)CC1c1ccccc1 (stereo not given)	58.4%	–
O=C(NCC(c1cccnc1)N1CCc2ccccc21)c1cccc(C(F)(F)F)c1 (stereo not given)	-2.57%	–
